In the library only some 2.4% were active in any assay of this set; here they are far more common.
zVAD death inh: blocks zVAD induced death of L929 cells. viability rescue, % at 10 µM. actives 0.38% (n = 220,000). L929 zVAD necroptosis rescue, ATP luminescence, 24 h; with zVAD 60 µM;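 active = activation, scaled between plate controls, above about 75%, limit read from the data; inactive = activation under that limit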
TNF necrop inh: inhibitors of TNF-alpha induced necroptosis in Jurkat FADD-/- cells | Jurkat FADD-/- TNF necroptosis rescue, ATP luminescence, 24 h; 0 = TNF only, 100 = no-TNF cells | activation (protection from cell death), % at 10 µM | actives 0.068% (n = 220,000);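 active = activation, meaning protection from cell death, of at least 50% relative to plate controls; inactive = activation below 50%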;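 note: necroptosis triggered by 40 ng/mL TNF-alpha added together with compound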
WT yeast gro inh: growth inhibition of WT yeast, mitochondrial fusion screen; mitochondrial fusion phenotypic screen, WT strain; inhibition, % at 10 µM; actives 2.1% (n = 190,000); in the data active = inhibition above about 58%; tested in S. cerevisiae
PKD1 kinase inh: PKD1 (human) kinase inhibition; Q15139; PKD1 kinase fluorescence polarization assay; inhibition, % (concentration not given with the values); actives 0.056% (n = 200,000); AID 797; in the data active = inhibition above about 50%
Target sequence (Q15139 whole entry, looked up): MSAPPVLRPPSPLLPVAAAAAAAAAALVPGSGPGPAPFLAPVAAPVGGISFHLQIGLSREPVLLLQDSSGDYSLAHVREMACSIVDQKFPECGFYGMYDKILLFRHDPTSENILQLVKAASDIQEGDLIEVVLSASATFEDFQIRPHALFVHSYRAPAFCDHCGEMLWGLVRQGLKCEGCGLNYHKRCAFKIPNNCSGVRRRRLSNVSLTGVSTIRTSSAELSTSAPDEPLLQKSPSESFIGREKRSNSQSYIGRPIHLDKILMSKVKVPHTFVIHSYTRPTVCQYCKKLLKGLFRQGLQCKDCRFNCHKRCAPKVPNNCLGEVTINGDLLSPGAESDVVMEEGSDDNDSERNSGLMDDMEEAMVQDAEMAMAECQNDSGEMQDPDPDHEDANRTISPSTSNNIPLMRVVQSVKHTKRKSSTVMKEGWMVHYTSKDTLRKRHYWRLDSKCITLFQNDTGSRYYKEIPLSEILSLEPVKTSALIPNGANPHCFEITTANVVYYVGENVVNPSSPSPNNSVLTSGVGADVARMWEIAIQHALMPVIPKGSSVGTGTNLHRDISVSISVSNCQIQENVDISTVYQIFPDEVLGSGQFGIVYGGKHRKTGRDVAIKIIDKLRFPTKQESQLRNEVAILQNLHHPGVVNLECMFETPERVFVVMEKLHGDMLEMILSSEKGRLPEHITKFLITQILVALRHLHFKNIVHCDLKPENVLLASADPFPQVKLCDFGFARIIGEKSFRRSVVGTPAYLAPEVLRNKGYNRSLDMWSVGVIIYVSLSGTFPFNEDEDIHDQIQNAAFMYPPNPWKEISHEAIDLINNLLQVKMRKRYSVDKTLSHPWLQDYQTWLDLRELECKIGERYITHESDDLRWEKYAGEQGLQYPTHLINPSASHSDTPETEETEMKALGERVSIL
Redox H2O2 prof: compounds producing H2O2 with reducing agent – biochemical, NIH compound library profiling, artefact control for MLSCN library redox annotation, primary screen. DTT-dependent redox cycling H2O2, phenol red/HRP absorbance; 100% = 100 µM peroxide control, 0% = buffer. activation, % at 10 µM. actives 0.03% (n = 200,000). AID 878;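 active = activation of at least 50% relative to the plate's high and low controls in the primary single-dose screen; inactive = activation below 50%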;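 note: compound incubated with DTT at 0.8 mM final as the reducing agent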
PERK inh: inhibitors of human PERK kinase; actives 0.17% (n = 220,000); CHO PERK-DD fusion, SEAP luminescence translation reporter; AID 1416; Q9NZJ5; inhibition, % at 5.6 µM;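 active = inhibition above the mean inhibition of all tested compounds plus 3 SD, set separately per screening campaign, cut at about 2.9% in these data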;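 note: PERK kinase domain activated by AP20187 dimerizer at 100 nM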
zVAD death conf: confirmed blocker of zVAD induced death in L929 cells; shares compounds with zVAD death inh; L929 zVAD-induced necroptosis rescue, ATP luminescence, 24 h; activation (protection from necroptosis), % at 10 µM; actives 16% (n = 760); AID 463117;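 active = mean protection from necroptosis of at least 50% over duplicate tests; inactive = mean protection below 50%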
Hits are given with their value; - = inactive; . = no result shown.

SMILES | zVAD death inh | TNF necrop inh | WT yeast gro inh | PKD1 kinase inh | Redox H2O2 prof | PERK inh | zVAD death conf
C#CCOCCOCCOCCNc1nc(N2CCN(C(=O)Cn3cc(CC(C)O)nn3)CC2)nc(N2CCN(C(=O)[C@H](C)n3cc(CCCN=C(N)N)nn3)CC2)n1 (stereo partly drawn) | - | - | - | - | - | - | .
COC(=O)c1cc(S(=O)(=O)C(C)C)c(S(C)=O)s1 (stereo not drawn) | 77 | - | . | . | . | - | -
CC(C)Cn1c2c(c(O)c(C(=O)Nc3nccs3)c1=O)CCCC2 | - | - | - | - | - | - | .
Cc1ccc(NC(=O)CN2C(=O)S/C(=C/c3ccc(O)c([N+](=O)[O-])c3)C2=O)cc1C | 86 | - | - | - | - | - | -
O=C(N/N=C/c1ccccc1)c1n[nH]c2c1CCCC2 | 83 | - | - | - | - | - | -
Cc1ccc(NC(=O)Nc2cccc([N+](=O)[O-])c2)cc1F | - | - | - | - | - | - | .
CCOc1ccc2nc(NC(=O)C3CCN(S(=O)(=O)c4cnc[nH]4)CC3)sc2c1 | 83 | - | - | - | - | - | -
Cc1cccc(/C=N/NC(=O)c2ccc(Br)cc2)c1 | - | - | - | - | - | - | .
COCc1nnc(SCC(=O)Nc2cccc(Cl)c2C)n1-c1ccccc1 | - | - | - | - | - | - | .
O=C(OCc1ccccc1)N1CCCC1/C=C/CN1CCOCC1 (stereo not drawn) | - | - | - | - | - | - | .
O=C(CC12CC3CC(CC(C3)C1)C2)NC(=S)Nc1ccc(CN2CCOCC2)cc1 | - | - | - | - | - | - | .
CC(=O)C1=C(C)NC(SCC(=O)Nc2nccs2)=C(C#N)C1c1ccccc1Cl (stereo not drawn) | 82 | - | - | - | - | - | -
CC(C)(C)OC(=O)N1CCC(c2cc(=O)n3[nH]cc(C(=O)Nc4ccc(F)c(Cl)c4)c3n2)CC1 | - | - | . | . | . | - | .
COc1ccc2nc(NC(=O)C3CCN(S(=O)(=O)c4cccnc4)CC3)sc2c1 | 88 | - | - | - | - | - | -
CCN(CC)S(=O)(=O)c1ccc(NC(=O)COC(=O)c2ccc(NC(=O)CC#N)cc2)cc1 | - | - | - | - | - | - | .
O=C(NS(=O)(=O)Oc1ccc(F)c(Cl)c1)OC[C@@H]1CCCN2CCCCC12 (stereo partly drawn) | - | - | - | - | - | - | .
Cc1ccc(NC(=O)COC(=O)C2CC(=O)N(Cc3ccccc3)C2)cc1S(=O)(=O)N(C)C (stereo not drawn) | - | - | - | - | - | - | .
CCCCC1(C)OC(=O)C(=Cc2ccc(N(C)C)cc2)C(=O)O1 (stereo not drawn) | - | - | - | - | - | - | .
COCCNC(=S)N/N=C(\C)c1cccc([N+](=O)[O-])c1 | - | - | - | - | - | - | .
O=c1c(Cc2ccc(Cl)cc2Cl)c(O)ccn1CCCN1CCOCC1 | - | - | - | - | - | - | .
O=C(Nc1nccs1)c1ccc(S(=O)(=O)NCC2CCCCC2)cc1 | 123 | - | . | - | - | - | 52
O=C(O)c1ccc(/C=N/Nc2ccc(C(F)(F)F)cn2)cc1 | 88 | 58 | - | - | - | - | -
Cc1csc(SCC(=O)Nc2ccc3c(c2)OCCO3)n1 | - | - | - | - | - | - | .
COc1ccc(C(=O)/C(=C\c2ccco2)N2C=CC=CC2=C(C#N)C#N)cc1 | 97 | - | - | - | - | - | -
COC(=O)NNC(=O)COc1cc(C)ccc1C | - | - | - | - | - | - | .
SMILES | zVAD death inh | TNF necrop inh | WT yeast gro inh | PKD1 kinase inh | Redox H2O2 prof | PERK inh | zVAD death conf
CCCc1nnc(SCC(=O)O)n1CC | - | - | . | . | . | - | .
O=C1CCCN1c1nccs1 | - | - | - | - | - | - | .
Cc1ccc(NC(=S)N(CCCN(C)C)Cc2cc3cc4c(cc3[nH]c2=O)OCO4)c(C)c1 | - | - | - | - | - | - | .
CCC(=O)Nc1ccc2ccccc2c1 | - | - | - | - | - | - | .
CCCCN(C)CCCNC(=O)c1cc(=O)[nH]c2ccc(S(=O)(=O)N3CCCCC3C)cc12 (stereo not drawn) | - | - | - | - | - | - | .
C=CCOC(=O)C1=C(C)NC(SCC(=O)Nc2nccs2)=C(C#N)C1c1cccs1 (stereo not drawn) | 87 | - | - | - | - | - | 66
O=C(NCCC1CC1(Cl)Cl)Nc1ccccc1 (stereo not drawn) | - | - | . | . | . | - | .
CNc1nc(C)nc(N/N=C/c2ccccc2)n1 | 76 | - | - | - | - | - | -
O=C(NCCCn1ccnc1)c1cc(-c2cccs2)on1 | 76 | - | - | - | - | - | -
CC(C)(C)c1ccc(NC(=O)COC(=O)C2(C)CC2(Cl)Cl)cc1 (stereo not drawn) | 77 | - | - | - | - | - | -
Cc1ccc2nc(NC(=O)C3CCN(S(=O)(=O)c4cccnc4)CC3)sc2c1 | 80 | - | - | - | - | - | -
Cc1ccc(NC(=O)c2noc3c2CCCCC3)cc1 | 82 | - | - | - | - | - | -
Cc1ccc(NC(=S)NNC(=S)Nc2cccc(C(F)(F)F)c2)cc1 | 76 | - | . | . | . | - | -
CCC(=O)Nc1ccc(C(=O)NNC(=O)COc2cc(C)ccc2C)cc1 | 85 | - | - | - | - | - | -
COc1ccc(NC(=S)NC2CCCCC2)c(OC)c1 | - | - | - | - | - | - | .
COc1ccc2nc(NC(=O)C3CCN(S(=O)(=O)c4cccs4)CC3)sc2c1 | 79 | - | - | - | - | - | -
CSc1nncn1/N=C/c1ccc([N+](=O)[O-])cc1 | - | - | - | - | - | - | .
Cc1cc(C(=O)N2CCN(Cc3ccccc3)CC2)on1 | - | - | - | - | - | - | .
CC(C)=CC(=O)Nc1nc2ccc([N+](=O)[O-])cc2s1 | 77 | - | - | - | - | - | -
O=C(Nc1nccs1)c1ccc(S(=O)(=O)NCc2cccs2)cc1 | 100 | - | . | - | - | - | 85
Cc1cc(NC(=O)Nc2cccc([N+](=O)[O-])c2)no1 | - | - | - | - | - | - | .
COc1cc(/C=N/Nc2ccc(C(F)(F)F)cn2)ccc1O | 79 | - | - | - | - | - | 93
CCOC(=O)c1cc(-c2ccc(F)cc2)n(CC(=O)NCc2cccnc2)c1C | - | - | - | - | - | - | .
CS(=O)(=O)Nc1ccc(C2=NN(S(=O)(=O)c3ccc(F)cc3)C(c3ccco3)C2)cc1 (stereo not drawn) | - | - | - | - | - | - | .
CCn1ccnc1CN(C)Cc1cn(-c2ccc(C)cc2)nc1-c1ccc(F)cc1 | - | - | - | - | - | - | .
CCc1c(-c2n[nH]c(=S)n2Cc2ccccc2)csc1C | - | - | - | - | - | - | .
CCn1c2ccccc2c(=O)c2ccccc21 | 80 | - | - | - | - | - | -
Cc1ccccc1C(=O)NNC(=O)C(=O)N1CCCCC1 | - | - | - | - | - | - | .
COc1ccccc1NC(=S)N(Cc1cccnc1)Cc1ccccc1Cl | - | - | - | - | - | - | .
